How the values were obtained:
[1] = target: T1, Tyrosine-protein kinase ITK/TSK (Homo sapiens) (UniProt Q08881); conditions: at 1 µM;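 note: values are mean percent inhibition of ITK from the GSK PKIS screen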
T1 sequence (whole entry): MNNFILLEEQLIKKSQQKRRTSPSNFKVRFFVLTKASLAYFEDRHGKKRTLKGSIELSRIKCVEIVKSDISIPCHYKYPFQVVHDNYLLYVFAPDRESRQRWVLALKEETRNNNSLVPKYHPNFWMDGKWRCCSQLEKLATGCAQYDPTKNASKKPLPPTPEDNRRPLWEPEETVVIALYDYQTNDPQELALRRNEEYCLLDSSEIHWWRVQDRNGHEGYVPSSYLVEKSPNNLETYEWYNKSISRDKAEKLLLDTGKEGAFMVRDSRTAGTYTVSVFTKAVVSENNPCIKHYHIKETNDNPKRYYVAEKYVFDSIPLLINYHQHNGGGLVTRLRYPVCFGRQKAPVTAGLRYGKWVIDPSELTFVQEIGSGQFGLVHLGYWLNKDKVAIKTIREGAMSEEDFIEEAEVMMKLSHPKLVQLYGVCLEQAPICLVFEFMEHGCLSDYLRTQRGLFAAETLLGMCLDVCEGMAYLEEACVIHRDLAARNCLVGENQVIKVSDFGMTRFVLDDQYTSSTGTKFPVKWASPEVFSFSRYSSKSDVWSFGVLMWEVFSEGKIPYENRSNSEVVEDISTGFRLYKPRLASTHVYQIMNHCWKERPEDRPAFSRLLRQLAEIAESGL

[2] = target: Tyrosine-protein kinase JAK1 (Homo sapiens) (UniProt P23458); conditions: at 0.1 µM
[3] = target: Tyrosine-protein kinase JAK1 (Homo sapiens) (UniProt P23458); conditions: at 1 µM
[4] = target: Tyrosine-protein kinase JAK2 (Homo sapiens) (UniProt O60674); conditions: at 0.1 µM
[5] = target: Tyrosine-protein kinase JAK2 (Homo sapiens) (UniProt O60674); conditions: at 1 µM
[6] = target: T2, Tyrosine-protein kinase JAK3 (Homo sapiens) (UniProt P52333); conditions: at 0.1 µM
T2 sequence (whole entry): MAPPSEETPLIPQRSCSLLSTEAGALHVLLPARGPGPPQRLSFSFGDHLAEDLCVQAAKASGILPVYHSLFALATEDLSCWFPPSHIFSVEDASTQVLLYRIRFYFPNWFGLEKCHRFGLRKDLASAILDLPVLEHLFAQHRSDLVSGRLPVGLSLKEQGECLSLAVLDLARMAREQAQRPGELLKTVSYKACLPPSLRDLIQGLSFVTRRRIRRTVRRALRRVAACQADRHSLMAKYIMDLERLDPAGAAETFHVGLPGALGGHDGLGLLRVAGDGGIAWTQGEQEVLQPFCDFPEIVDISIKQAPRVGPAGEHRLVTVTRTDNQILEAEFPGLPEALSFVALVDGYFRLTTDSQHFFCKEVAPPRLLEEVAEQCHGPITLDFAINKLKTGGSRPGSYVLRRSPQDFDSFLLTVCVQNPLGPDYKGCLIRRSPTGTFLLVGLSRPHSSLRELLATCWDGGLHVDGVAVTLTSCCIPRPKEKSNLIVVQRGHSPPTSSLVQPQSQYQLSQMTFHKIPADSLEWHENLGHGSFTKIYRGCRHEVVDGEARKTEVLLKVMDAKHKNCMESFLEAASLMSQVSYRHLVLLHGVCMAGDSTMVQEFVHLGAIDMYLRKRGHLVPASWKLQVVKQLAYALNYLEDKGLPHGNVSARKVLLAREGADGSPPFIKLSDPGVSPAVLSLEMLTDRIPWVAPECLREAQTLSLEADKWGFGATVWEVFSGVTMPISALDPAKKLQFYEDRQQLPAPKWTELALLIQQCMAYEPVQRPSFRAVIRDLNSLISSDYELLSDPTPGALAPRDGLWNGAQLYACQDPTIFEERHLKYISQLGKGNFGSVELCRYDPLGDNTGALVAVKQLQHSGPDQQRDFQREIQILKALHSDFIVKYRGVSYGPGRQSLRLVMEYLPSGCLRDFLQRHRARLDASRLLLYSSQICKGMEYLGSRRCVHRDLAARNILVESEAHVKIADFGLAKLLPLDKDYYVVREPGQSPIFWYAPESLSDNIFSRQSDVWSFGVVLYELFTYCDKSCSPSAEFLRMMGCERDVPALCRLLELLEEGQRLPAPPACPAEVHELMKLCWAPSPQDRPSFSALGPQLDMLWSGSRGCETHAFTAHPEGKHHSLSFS

[7] = target: T2, Tyrosine-protein kinase JAK3 (Homo sapiens); conditions: at 1 µM
[8] = target: Vascular endothelial growth factor receptor 2 (Homo sapiens) (UniProt P35968); conditions: at 0.1 µM
[9] = target: Vascular endothelial growth factor receptor 2 (Homo sapiens) (UniProt P35968); conditions: at 1 µM
[10] = target: Mast/stem cell growth factor receptor Kit (Homo sapiens) (UniProt P10721); conditions: at 0.1 µM
[11] = target: Mast/stem cell growth factor receptor Kit (Homo sapiens) (UniProt P10721); conditions: at 1 µM
[12] = tested on: Mast/stem cell growth factor receptor Kit (Homo sapiens), P10721 [D816V]; conditions: at 0.1 µM
[13] = tested on: Mast/stem cell growth factor receptor Kit (Homo sapiens), P10721 [D816V]; conditions: at 1 µM
[14] = tested on: Mast/stem cell growth factor receptor Kit (Homo sapiens), P10721 [T670I]; conditions: at 0.1 µM
[15] = tested on: Mast/stem cell growth factor receptor Kit (Homo sapiens), P10721 [T670I]; conditions: at 1 µM
[16] = tested on: Mast/stem cell growth factor receptor Kit (Homo sapiens), P10721 [V560G]; conditions: at 0.1 µM
[17] = tested on: Mast/stem cell growth factor receptor Kit (Homo sapiens), P10721 [V560G]; conditions: at 1 µM
[18] = target: Tyrosine-protein kinase Lck (Homo sapiens) (UniProt P06239); conditions: at 0.1 µM
[19] = target: Tyrosine-protein kinase Lck (Homo sapiens) (UniProt P06239); conditions: at 1 µM
[20] = target: Leukocyte tyrosine kinase receptor (Homo sapiens) (UniProt P29376); conditions: at 0.1 µM
Leukocyte tyrosine kinase receptor (Homo sapiens), sequence (P29376 whole entry): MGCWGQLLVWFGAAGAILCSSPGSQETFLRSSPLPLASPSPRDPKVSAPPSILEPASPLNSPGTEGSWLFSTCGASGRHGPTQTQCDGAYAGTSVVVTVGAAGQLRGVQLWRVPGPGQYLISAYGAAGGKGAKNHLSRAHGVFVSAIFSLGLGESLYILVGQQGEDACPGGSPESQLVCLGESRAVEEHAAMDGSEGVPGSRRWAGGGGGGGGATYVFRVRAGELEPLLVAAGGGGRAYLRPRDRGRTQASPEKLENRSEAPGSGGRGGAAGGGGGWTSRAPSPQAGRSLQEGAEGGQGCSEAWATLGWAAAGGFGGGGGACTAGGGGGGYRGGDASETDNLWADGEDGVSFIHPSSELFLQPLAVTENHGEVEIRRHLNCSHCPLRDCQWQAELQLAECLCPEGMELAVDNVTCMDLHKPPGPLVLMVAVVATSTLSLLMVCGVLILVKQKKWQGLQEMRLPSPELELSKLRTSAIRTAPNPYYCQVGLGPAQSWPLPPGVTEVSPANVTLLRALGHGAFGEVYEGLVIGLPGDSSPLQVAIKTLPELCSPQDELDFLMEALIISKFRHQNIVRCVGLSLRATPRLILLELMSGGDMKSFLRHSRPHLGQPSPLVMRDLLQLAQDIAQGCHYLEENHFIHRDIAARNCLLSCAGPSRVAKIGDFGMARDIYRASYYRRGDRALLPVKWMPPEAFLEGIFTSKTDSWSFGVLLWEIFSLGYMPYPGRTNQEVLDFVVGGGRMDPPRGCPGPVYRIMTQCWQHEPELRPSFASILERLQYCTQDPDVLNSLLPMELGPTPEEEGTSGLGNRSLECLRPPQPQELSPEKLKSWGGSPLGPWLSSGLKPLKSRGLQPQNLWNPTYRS

Vascular endothelial growth factor receptor 2 (Homo sapiens), sequence (P35968 whole entry): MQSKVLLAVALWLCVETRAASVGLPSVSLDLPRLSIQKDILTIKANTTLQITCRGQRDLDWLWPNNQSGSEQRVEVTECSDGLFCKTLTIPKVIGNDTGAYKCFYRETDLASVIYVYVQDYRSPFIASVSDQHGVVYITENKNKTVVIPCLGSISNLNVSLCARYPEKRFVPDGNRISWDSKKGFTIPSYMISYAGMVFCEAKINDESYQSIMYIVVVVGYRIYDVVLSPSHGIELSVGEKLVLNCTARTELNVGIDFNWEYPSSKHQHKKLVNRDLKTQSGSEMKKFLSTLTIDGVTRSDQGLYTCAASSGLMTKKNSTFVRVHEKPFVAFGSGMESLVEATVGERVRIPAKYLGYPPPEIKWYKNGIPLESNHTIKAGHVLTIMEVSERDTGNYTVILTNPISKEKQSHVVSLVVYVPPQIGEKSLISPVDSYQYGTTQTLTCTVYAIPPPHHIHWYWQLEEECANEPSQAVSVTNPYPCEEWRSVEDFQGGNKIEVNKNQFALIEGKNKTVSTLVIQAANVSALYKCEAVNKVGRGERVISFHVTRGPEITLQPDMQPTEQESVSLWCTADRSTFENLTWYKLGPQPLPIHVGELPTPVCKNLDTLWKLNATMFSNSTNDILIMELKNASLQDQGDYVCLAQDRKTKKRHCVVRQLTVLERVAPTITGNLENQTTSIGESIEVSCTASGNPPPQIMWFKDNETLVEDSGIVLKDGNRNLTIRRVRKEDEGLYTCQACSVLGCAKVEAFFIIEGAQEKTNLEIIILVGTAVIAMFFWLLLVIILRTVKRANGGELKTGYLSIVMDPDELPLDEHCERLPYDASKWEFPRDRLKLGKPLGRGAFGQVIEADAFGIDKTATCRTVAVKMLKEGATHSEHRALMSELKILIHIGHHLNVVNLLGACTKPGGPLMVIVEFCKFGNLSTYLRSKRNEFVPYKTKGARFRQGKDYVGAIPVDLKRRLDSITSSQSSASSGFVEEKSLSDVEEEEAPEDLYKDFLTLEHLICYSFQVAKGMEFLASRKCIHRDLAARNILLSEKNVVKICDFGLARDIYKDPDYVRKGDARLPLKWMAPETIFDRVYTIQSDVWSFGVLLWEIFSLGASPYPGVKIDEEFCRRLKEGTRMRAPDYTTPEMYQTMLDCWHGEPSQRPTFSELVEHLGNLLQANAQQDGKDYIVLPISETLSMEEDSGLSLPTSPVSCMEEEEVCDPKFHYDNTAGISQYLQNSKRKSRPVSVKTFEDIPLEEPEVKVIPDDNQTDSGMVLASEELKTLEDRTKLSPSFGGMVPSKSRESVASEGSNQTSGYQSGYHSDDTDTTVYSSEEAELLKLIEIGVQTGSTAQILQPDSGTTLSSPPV
Mast/stem cell growth factor receptor Kit (Homo sapiens), sequence (P10721 whole entry): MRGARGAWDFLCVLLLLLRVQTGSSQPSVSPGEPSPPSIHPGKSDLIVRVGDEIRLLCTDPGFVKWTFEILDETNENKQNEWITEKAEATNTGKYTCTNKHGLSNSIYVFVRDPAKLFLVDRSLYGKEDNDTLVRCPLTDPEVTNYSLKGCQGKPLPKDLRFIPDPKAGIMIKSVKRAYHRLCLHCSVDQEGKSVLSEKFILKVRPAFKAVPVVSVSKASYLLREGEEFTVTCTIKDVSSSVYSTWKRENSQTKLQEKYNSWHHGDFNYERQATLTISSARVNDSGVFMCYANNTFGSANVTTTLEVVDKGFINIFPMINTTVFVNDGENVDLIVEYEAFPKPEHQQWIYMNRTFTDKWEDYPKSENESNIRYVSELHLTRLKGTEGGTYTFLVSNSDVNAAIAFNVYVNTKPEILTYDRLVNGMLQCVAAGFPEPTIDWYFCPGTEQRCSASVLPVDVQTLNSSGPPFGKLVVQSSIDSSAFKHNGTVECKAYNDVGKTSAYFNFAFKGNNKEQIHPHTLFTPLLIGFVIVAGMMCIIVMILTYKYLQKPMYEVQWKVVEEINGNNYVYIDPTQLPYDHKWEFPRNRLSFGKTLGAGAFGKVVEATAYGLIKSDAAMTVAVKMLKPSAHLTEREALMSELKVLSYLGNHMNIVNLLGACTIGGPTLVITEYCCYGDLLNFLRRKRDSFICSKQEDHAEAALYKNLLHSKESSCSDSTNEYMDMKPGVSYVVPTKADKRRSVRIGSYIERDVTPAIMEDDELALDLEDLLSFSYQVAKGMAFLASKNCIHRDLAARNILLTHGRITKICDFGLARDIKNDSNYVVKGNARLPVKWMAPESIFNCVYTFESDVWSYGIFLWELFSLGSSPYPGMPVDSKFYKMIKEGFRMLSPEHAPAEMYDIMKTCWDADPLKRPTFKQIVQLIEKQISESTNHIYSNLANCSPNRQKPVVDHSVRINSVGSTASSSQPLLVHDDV
Mast/stem cell growth factor receptor Kit (Homo sapiens), P10721 [D816V], sequence (P10721 whole entry D816V): as the sequence (P10721 whole entry) above, with D816V counted along it
Tyrosine-protein kinase JAK2 (Homo sapiens), sequence (O60674 whole entry): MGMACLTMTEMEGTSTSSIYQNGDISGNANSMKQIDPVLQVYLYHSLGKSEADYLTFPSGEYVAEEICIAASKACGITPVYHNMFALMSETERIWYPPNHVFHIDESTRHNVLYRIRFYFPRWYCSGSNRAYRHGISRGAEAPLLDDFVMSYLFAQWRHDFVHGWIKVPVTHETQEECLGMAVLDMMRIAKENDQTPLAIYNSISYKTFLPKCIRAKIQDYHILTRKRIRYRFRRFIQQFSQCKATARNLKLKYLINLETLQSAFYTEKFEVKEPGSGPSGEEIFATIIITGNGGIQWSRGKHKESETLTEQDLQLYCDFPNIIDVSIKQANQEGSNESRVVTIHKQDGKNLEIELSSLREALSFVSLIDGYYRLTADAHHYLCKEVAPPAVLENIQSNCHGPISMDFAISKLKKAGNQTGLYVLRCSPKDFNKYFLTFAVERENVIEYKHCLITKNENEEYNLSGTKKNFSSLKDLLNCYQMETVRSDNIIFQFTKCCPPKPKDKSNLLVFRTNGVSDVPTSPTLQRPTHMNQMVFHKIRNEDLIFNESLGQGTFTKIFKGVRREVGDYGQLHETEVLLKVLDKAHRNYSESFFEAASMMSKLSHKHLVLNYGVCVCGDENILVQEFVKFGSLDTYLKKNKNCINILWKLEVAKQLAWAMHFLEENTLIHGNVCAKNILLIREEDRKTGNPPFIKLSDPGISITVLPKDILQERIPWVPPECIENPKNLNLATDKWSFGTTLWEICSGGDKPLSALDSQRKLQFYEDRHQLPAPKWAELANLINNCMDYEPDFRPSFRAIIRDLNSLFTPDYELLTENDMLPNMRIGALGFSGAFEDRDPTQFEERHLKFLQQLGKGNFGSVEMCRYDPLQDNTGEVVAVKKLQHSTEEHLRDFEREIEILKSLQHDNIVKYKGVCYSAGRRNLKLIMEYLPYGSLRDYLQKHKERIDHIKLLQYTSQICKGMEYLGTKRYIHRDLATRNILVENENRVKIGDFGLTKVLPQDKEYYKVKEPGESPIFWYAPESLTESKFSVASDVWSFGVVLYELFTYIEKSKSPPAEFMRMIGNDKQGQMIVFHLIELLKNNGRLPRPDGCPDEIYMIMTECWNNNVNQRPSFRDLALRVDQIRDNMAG
Mast/stem cell growth factor receptor Kit (Homo sapiens), P10721 [V560G], sequence (P10721 whole entry V560G): as the sequence (P10721 whole entry) above, with V560G counted along it
Tyrosine-protein kinase Lck (Homo sapiens), sequence (P06239 2-509 limits assumed): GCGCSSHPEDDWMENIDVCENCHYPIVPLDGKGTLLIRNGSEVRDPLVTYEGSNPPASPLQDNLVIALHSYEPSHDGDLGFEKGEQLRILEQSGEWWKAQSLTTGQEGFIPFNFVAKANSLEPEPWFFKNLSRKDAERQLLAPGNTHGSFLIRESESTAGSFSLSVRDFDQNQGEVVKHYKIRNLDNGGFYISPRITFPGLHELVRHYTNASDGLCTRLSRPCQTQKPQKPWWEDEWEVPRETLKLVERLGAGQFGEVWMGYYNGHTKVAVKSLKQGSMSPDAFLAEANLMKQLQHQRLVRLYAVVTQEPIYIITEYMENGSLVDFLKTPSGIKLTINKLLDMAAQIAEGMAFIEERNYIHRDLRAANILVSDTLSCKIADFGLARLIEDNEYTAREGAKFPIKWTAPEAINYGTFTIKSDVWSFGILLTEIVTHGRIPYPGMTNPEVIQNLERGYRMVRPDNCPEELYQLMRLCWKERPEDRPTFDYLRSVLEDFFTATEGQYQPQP
Mast/stem cell growth factor receptor Kit (Homo sapiens), P10721 [T670I], sequence (P10721 whole entry T670I): as the sequence (P10721 whole entry) above, with T670I counted along it

| Structure (SMILES) | inhibition [1] | inhibition [2] | inhibition [3] | inhibition [4] | inhibition [5] | inhibition [6] | inhibition [7] | inhibition [8] | inhibition [9] | inhibition [10] | inhibition [11] | inhibition [12] | inhibition [13] | inhibition [14] | inhibition [15] | inhibition [16] | inhibition [17] | inhibition [18] | inhibition [19] | inhibition [20] |
| --- | --- | --- | --- | --- | --- | --- | --- | --- | --- | --- | --- | --- | --- | --- | --- | --- | --- | --- | --- | --- |
| Clc1ccc(-c2nn3ncccc3c2-c2ccnc(Nc3ccccc3)n2)cc1 | 2.29% | -4.43% | -2.06% | 1.44% | 0.88% | 0.42% | 2.99% | 11.2% | 42.1% | 11.7% | 66.9% | 1.51% | -1.04% | -3.61% | 9.51% | 3.31% | 39.8% | 13.9% | 60% | 1.38% |
| c1ccc(COc2ccc(Nc3ncnc4ccc(-c5ccco5)cc34)cc2)cc1 | 0.76% | 4% | 2.21% | 0.1% | -0.74% | -2.56% | -0.1% | 0.23% | -0.38% | 0.2% | -0.06% | -2.23% | -0.29% | 0.67% | -1.15% | 2.08% | 1.66% | 0.84% | 4.49% | 0.59% |
| COc1ccc(-c2cc3c(N)ncnc3o2)cc1 | 0.68% | -0.12% | 7.71% | -0.86% | 3.1% | -0.88% | 0.39% | 0.19% | 2.97% | -0.07% | 8.52% | 1.15% | 0.89% | -0.3% | -2.59% | 4.17% | 2.93% | 0.2% | 5.93% | -0.7% |
| CCn1c(-c2nonc2N)nc2c(C#CC(C)(C)O)nc(OC[C@H](N)c3ccccc3)cc21 | 1.49% | 1.86% | -0.29% | -0.06% | 1.71% | -2% | -0.34% | 59.6% | 96.1% | 3.94% | 1.58% | 1.78% | 10% | 0.36% | 0.72% | 3.28% | -0.5% | 2.85% | 3.65% | 5.32% |
| CN1CCC(n2cnc(-c3ccc(F)cc3)c2-c2ccnc(N)n2)CC1 | 6.65% | 1.99% | 8.12% | 0.06% | 0.49% | -0.36% | -2.05% | 3.28% | 10.8% | 1.87% | 9.51% | 5.49% | 7.78% | 4.69% | 3.03% | -0.68% | 3.94% | 2.45% | 13.7% | 2.54% |
| Fc1ccc(-c2nn3ncccc3c2-c2ccnc(Nc3ccc4c(c3)OCCO4)n2)cc1 | 0.31% | 3.02% | 2.04% | 0.34% | 1.88% | -0.15% | -1.41% | 30.6% | 75.5% | 60.7% | 91.9% | 3.55% | 4.13% | 5.56% | 27.3% | 16.3% | 64.5% | 44.7% | 85.1% | 3.99% |
| CCn1c(-c2nonc2N)nc2cnc(Oc3cccc(NC(=O)c4ccc(N(C)C)cc4)c3)cc21 | 0.86% | 0.78% | 2.7% | 0.7% | 0.27% | -0.01% | -1.1% | 2.18% | 8.86% | 0.97% | 1.33% | 0.14% | -1.44% | 0.35% | -0.9% | -2.78% | 2.28% | -0.65% | 1.33% | 1.6% |
| CNC(=O)c1cncc(/C=C/c2ccccc2Cl)c1 | 2.43% | 1.61% | 10.6% | 0.26% | 1.2% | 1.51% | 2.32% | 0.94% | 8.36% | 0.25% | 10.7% | -0.76% | 3.85% | -1.89% | 3.4% | 2.25% | 8.8% | 4.51% | 5.49% | -0.19% |
| COc1cc2ncn(-c3cc(OCc4ccccc4C(F)(F)F)c(C(=O)N(C)C)s3)c2cc1OC | 1.76% | -1.58% | 8.12% | 0.32% | -0.19% | -0.48% | 14.7% | 6.67% | 27.5% | 0.26% | 3.36% | 0.31% | 3.99% | -0.65% | 1.38% | -2.81% | 1.25% | 2.04% | 11.2% | 1.37% |
| COC(=O)Nc1nc2ccc(Oc3ccc(NC(=O)Nc4cccc(Cl)c4)cc3)cc2[nH]1 | 0.42% | 0.77% | 4.07% | 0.38% | -0.26% | -0.87% | -0.3% | 32.4% | 62.5% | 72.9% | 90.8% | -0.72% | -1.6% | 22.5% | 57.1% | 69.5% | 91.2% | 2.47% | 9.47% | 2.31% |
